Bioassay records (PubChem)
VACV Venus inh: vaccinia inhibition (Venus reporter); Vaccinia virus Venus reporter expression, fluorescence; Potency, µM (series often up to 36.5 µM), for inactives: at the highest dose activity change, negative = inhibition, most hits filed as inhibitors; 330,000 tested, 0.46% active; AID 720580; calls by dose curve; tested in A549 cells; also: nearly all actives have a fitted effect of over 30% in size
FMDV antiviral: antivirals against foot and mouth disease virus; Potency, µM (titrated, usually from 57.9 µM), without a hit: at the top dose activity change, negative = inhibition, actives largely listed as inhibitors; 410,000 tested, 1.2% active; AID 1159524; FMDV antiviral cell-based qHTS; calls by dose curve; tested in HEK293T cells; also: read-out not given here; nearly all actives have a fitted effect of over 45% in size
LASV entry inh: inhibitors of Lassa virus binding or cell entry | Lassa virus pseudotype entry inhibition, cell reporter | Potency, µM (series often up to 37.9 µM), for the others: top-dose activity change, negative = inhibition, actives largely listed as inhibitors | 300,000 tested, 1.2% active | AID 540256; calls by dose curve; tested in HEK293 cells; also: nearly all actives have a fitted effect of over 50% in size
Vaccinia mCherry: vaccinia inhibition (mCherry reporter); Vaccinia virus mCherry reporter infection, fluorescence; Potency, µM (highest dose often 36.5 µM), without a hit: at the highest dose activity change, negative = inhibition, hits mostly inhibitors; 310,000 tested, 0.63% active; AID 720579; calls by dose curve; tested in A549 cells; also: nearly all actives have a fitted effect of over 35% in size
MARV entry inh: blocks Marburg virus binding to or entry into cells. 300,000 tested, 1.8% active. Marburg virus pseudotyped entry inhibition, cell reporter. AID 540276. Potency, µM (highest dose often 37.8 µM), for inactives: at the highest dose activity change, negative = inhibition, hits mostly inhibitors; calls by dose curve; tested in HEK293 cells
Active calls of the source: *; i = inactive; ? = inconclusive; · = no result given; ! = not active in a repeat; [ ] = dose if it differs, or a comment. In the library only some 3.2% were active in any assay of this set; here they are far more common. % is scaled to controls: 0 for no effect and ±100 for the full control effect; potency is read from the fitted curve at half-maximal effect.

SMILES	VACV Venus inh	FMDV antiviral	LASV entry inh	Vaccinia mCherry	MARV entry inh
OC[C@@H]1CN(Cc2ccccc2)C[C@H](n2cnc3c(NCc4ccco4)ncnc32)O1	-5.9%	-14.3%	·	i	·
O=C(Nc1cccc(S(=O)(=O)N2CCCCC2)c1)c1ccccn1	-13.2%	10.4%	5.4%	-6.9%	-3.2%[46.1 µM]
C[C@H](N)CN1CCc2ccc(Br)cc21	-19.2%	-26.6%	?	-11.5%	3.55µM*
COc1cc(C2c3c(-c4ccccc4O)n[nH]c3C(=O)N2Cc2ccco2)cc(OC)c1OC (stereo not given)	·	-12.4%	·	·	·
COc1ccc(C=C2C=C(C(C)(C)C)C(=O)C(C(C)(C)C)=C2)cc1OC	-23.0%	22.4µM*	13.8%[46.1 µM]	-13.7%	?
CCOC(=O)CC1C(=O)NCCN1S(=O)(=O)c1cc(Cl)c(Cl)cc1Cl (stereo not given)	-23.3%	-7.5%	-12.4%	?	1.58µM*
C=CC[n+]1c(-c2ccc(C)cc2)csc1Nc1ccc(NC(C)=O)cc1	·	?	2.31µM*	·	6.51µM*
Cc1cc(C)c(S(=O)(=O)Nc2ccc3c(c2)CCC3)c(C)c1	-16.3%	80.2%	?	i	7.31µM*
C(=C\c1ccnc2ccccc12)/c1cccnc1	-24.7%	·	·	-3.9%	·
Cc1cc(Cl)ccc1NC(=O)COC(=O)c1c(C)noc1C	·	6.0%	·	·	·
O=S(=O)(NCc1cccs1)c1ccc(Br)cc1	·	95.2%	·	·	·
CCCCCCCCCCCCCCCC(=O)O[C@H](CC(=O)O)C[N+](C)(C)C	·	-18.6%	·	·	-26.9%
Cc1cc(O)c(C(=O)/C=C/c2ccc(Cl)cc2)c(=O)o1	7.4%	25.1µM*	23.0%	-8.0%	22.0%
COc1ccc(-n2c(SCC(=O)Nc3nnc(C)s3)nc3c([nH]c4ccccc43)c2=O)cc1	-18.2%	-11.1%	-24.9%[46.1 µM]	-2.8%	·
Cc1ccc2c(c1)c1ccc3c(c1n2C)C(=O)C=CC3=O	·	31.6µM*	·	·	·
Cc1n[nH]c(C)c1S(=O)(=O)N1CCCC(C(=O)N2CCN(c3ccc(Cl)cc3)CC2)C1 (stereo not given)	?	20µM*	?	?	?
CC(C)(C)OC(=O)C(C)(C)Sc1nnc(N)s1	·	-15.2%	·	·	·
Cc1cc2oc(C(=O)Nc3ccc(S(=O)(=O)N4CCCC(C)C4)cc3)cc(=O)c2cc1Cl (stereo not given)	-12.1%	0.0%	?	10.9%	11.2µM*
CC(=O)Oc1ccc(C(=O)Nc2ccc3c(c2)OCCO3)cc1	-6.0%	-24.8%	?	i	?
Cc1ccc(Nc2nc(-c3c(C)nc4ccccn34)cs2)cc1	10µM*	25.1µM*	?	?	-40.9%
C/C(=N/OCO/N=C(\C)c1ccccc1)c1ccccc1	7.5%	-7.1%	?	-7.3%	3.55µM*
CCOC(=O)c1cnc(Nc2nc3ccccc3o2)nc1C	·	?	1.3µM*	·	4.11µM*
NC(=O)c1ccccc1NC(=O)C1CCCO1 (stereo not given)	-0.7%	-4.4%	24.0%[46.1 µM]	i	?
Cn1cnc([N+](=O)[O-])c1S(=O)(=O)c1cccc(Cl)c1	·	25.1µM*	-17.8%	·	-30.7%
COc1ccc(Oc2nc(-c3ccccn3)nc3ccccc23)cc1	?	2.5%	?	4.47µM*	?
SMILES	VACV Venus inh	FMDV antiviral	LASV entry inh	Vaccinia mCherry	MARV entry inh
FC(F)(F)c1cccc(C2NCc3ccccc3-n3cccc32)c1 (stereo not given)	-25.3%	-17.6%	11.2µM*	?	?
CCOc1ccc(NC(=O)CSc2ccc(-c3sc(-c4ccccc4)nc3C)nn2)cc1	-9.3%	10.2%	?	i	·
CCC(=O)N1CCN(c2ccc(NC(=O)c3ccc([N+](=O)[O-])o3)cc2)CC1	?	1.4%	?	?	-37.5%[46.1 µM]
O=C(NCCCN1CCCC1)c1ccc(CSCc2cccc(Cl)c2)o1	·	-13.5%	-3.8%	·	?
CCC(=NCCC(c1ccccc1)c1ccccc1)c1c(O)n(C)c(=O)n(C)c1=O	-25.6%	?	?	-11.1%	?
Cc1cc(C(=O)CSc2nnc(N)s2)c(C)n1CCc1ccc(Cl)cc1	·	?	-4.2%	·	-29.7%
CCC(Sc1nc2nccnc2c(=O)n1Cc1ccc(OC)cc1)C(=O)NC1CCCCC1 (stereo not given)	-6.5%	7.08µM*	9.5%[46.1 µM]	-19.9%	·
Nc1ncc(Br)cc1S(=O)(=O)Nc1cc(C(F)(F)F)cc(C(F)(F)F)c1	?	-8.8%	14.1µM*	?	?
CCc1nc(N)nc(N)c1-c1ccc(Cl)cc1	?	-8.6%	3.26µM*	8.91µM*!	?
CCC(C)c1ccccc1NC(=O)COC(=O)C1=COCCO1 (stereo not given)	14.8%	-5.9%	-2.9%[46.1 µM]	-24.3%	?
CCOc1ccc(S(=O)(=O)N(C(=O)c2ccncc2)c2ccc3oc(C)c(C(=O)OC)c3c2)cc1	-27.4%[7.34 µM]	-23.9%	?	-25.0%[7.34 µM]	10µM*
CCOC(=O)C1(Cc2ccccc2C(F)(F)F)CCN(C2CCSC2)CC1 (stereo not given)	-6.9%	-28.2%	-14.5%	-8.8%	-5.7%[46.1 µM]
COc1ccc(NC(=O)c2cc(-c3ccccc3)nc3c2cnn3C(C)C)cc1	·	39.8µM*	·	·	·
CCN(CC)CCCOc1cc2nc(N3CCCN(C)CC3)nc(NC3CCN(C)CC3)c2cc1OC	10µM*	·	·	7.08µM*	·
CCc1c(-c2cccc(OC)c2)ncn1Cc1cccc(-c2ccccc2)c1	?	31.6µM*	·	-18.1%	·
COc1ccc(C(=O)O/N=C(\N)c2ccccc2)c(OC)c1	-16.0%	-36.3%	?	2.1%	1.46µM*
O=c1cc(CN2CC(O)Cc3ccc4ccccc4c32)nc2sccn12 (stereo not given)	-12.9%	-23.8%	-2.8%[46.1 µM]	-24.0%	-12.6%[46.1 µM]
NC1C(N)C(N)C1N (stereo not given)	-11.6%	·	·	-6.3%	·
CCCN1CNc2c(c(=O)[nH]c(=S)n2CCc2cc(C)ccc2C)C1	-21.1%	·	·	-23.7%	·
COc1ccc(-c2nc(CSCC(=O)N3CCN(C)CC3)c(C)o2)cc1OC	·	5.4%	·	·	·
CCN(c1ccccc1)S(=O)(=O)c1ccc(Cl)nc1	-16.2%	-9.9%	-9.5%	-11.7%	3.2%[46.1 µM]
NC(N)=NC(=O)c1nc(Cl)c(N)nc1N	-23.6%	-11.9%	5.4%	?	-15.9%
O=c1[nH]c(CSc2ncccn2)nc2c1cnn2-c1ccccc1	-5.2%	-14.4%	2.5%	-17.8%	12.4%
CCOC(=O)c1cnc2c(C)c(Cl)ccc2c1N1CCOCC1	-20.1%	-13.7%	·	1.3%	·
Cc1ccc(Cl)cc1-c1cc(C(=O)NCc2cc(C(F)(F)F)cc(C(F)(F)F)c2)[nH]n1	?	39.8µM*	·	-26.9%	·
NC(=O)/C=C\C(=O)Nc1cccc(C(F)(F)F)c1	-17.5%	·	?	?	9.2µM*
O=C(c1cc(-c2ccc(Cl)cc2)n[nH]1)N1CCN(S(=O)(=O)c2ccc(Br)s2)CC1	?	-26.6%	?	11.2µM*	·
CC(C)(C)c1ccc(-c2cc(C(=O)NNC(=O)Nc3ccccc3)c3ccccc3n2)cc1	?	?	5.62µM*	-13.7%	?
COc1ccc(-c2nc3cnc(N4CCNCC4)nc3n(CCC#N)c2=O)cc1	·	-5.3%	·	·	·
